# Laboratory results as given in PubChem BioAssay (Tox21).
# “And” between values parts separate entries of the source, which are not always exact repeats. Equal entries are not always repeated. The source made the active and inactive calls. Where a call stands in place of a potency, no number is given. The call rests on the fitted dose curve.
# System: not listed separately
# Test: qHTS assay to identify small molecule antagonists of the estrogen receptor alpha (ER-alpha) signaling pathway - cell viability counter screen (AID 743074);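 further: HEK293 cells carrying ER-alpha-UAS-bla reporter stimulated with 17beta-estradiol; nearly all actives have a fitted effect of over 45% in size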
# Conditions: ERalpha-bla HEK293 viability, CellTiter-Glo luminescence, 18 h; series mostly up to 69.4 µM
# Potency means the concentration at half of the fitted maximal effect.
row,Compound,Potency
1,C[CH2][Hg][S]c1ccccc1C(=O)O,13.4 µM (active) and 12.3 µM (active)
2,CCC(C)(C)O,inactive
3,CCCCCCCCCCCCCCCl,inactive
4,CN[C@@H](C)[C@H](O)c1ccccc1,inactive
5,CCOP(=S)(S)OCC,inactive
6,OC[P+](CO)(CO)CO,inactive
7,CCC[N+](CCC)(CCC)CCC,inactive
8,CC1(C)CC(=O)CC(C)(C)N1[O],inactive
9,O=C(Cc1ccccc1)c1ccccc1,inactive
10,COc1ccc(C(=O)c2c(C)n(CCN3CCOCC3)c3ccccc23)cc1,inactive
11,C[N+](C)(C)CC1CO1 (configuration not stated),inactive
12,CCOP(=O)(SC(C)CC)N1CCSC1=O (configuration not stated),inactive
13,COCc1cnc(C2=NC(C)(C(C)C)C(=O)N2)c(C(=O)O)c1 (configuration not stated),inactive
14,CC(C)(C)NCC(O)c1ccccc1Cl (configuration not stated),inactive
15,CCN(C(C)=O)c1cccc(-c2ccnc3c(C#N)cnn23)c1,inactive
16,N#CC(C#N)=Cc1ccc(O)c(O)c1,inactive
17,OCCCl,inactive
18,O=S(=O)(Cl)Cl,inactive

row,Compound,Potency
1,CCC(C)(C)c1ccc(O)c(C(C)(C)CC)c1,inactive
2,CC(C)OC(=O)Cc1ccccc1,inactive
3,NC(=S)c1c(Cl)cccc1Cl,inactive
4,CCCC(C)(COC(N)=O)COC(=O)NC(C)C (configuration not stated),inactive
5,CON(C)C(=O)Nc1ccc(Cl)cc1,inactive
6,Cc1nc(N(C)C)nc(OC(=O)N(C)C)c1C,inactive
7,CCOP(=O)(O)C(N)=O,inactive
8,COC(=O)Cc1ccccc1,inactive
9,Clc1ccccc1,inactive
10,CC(C)C1(C)N=C(c2ncccc2C(=O)O)NC1=O (configuration not stated),inactive
11,O=C(NC(=O)c1cc(F)c(F)cc1Cl)Nc1cc(F)ccc1N1CCC(C(=O)O)CC1,inactive
12,CC(=O)OC(c1ccccc1)C(Cl)(Cl)Cl (configuration not stated),inactive
13,CCOC(=O)NC(O)C(Cl)(Cl)Cl (configuration not stated),inactive
14,O=C(CCl)CCl,inactive
15,CC(Cc1ccccc1)NCc1ccccc1Cl (configuration not stated),inactive
16,CCOC(=O)c1cncn1C(C)c1ccccc1 (configuration not stated),inactive
17,CC(C)(C)OOC(C)(C)CCC(C)(C)OOC(C)(C)C,inactive

# Target: Estrogen receptor (Homo sapiens) (UniProt P03372)
# Test: qHTS assay to identify small molecule agonists of the estrogen receptor alpha (ER-alpha) signaling pathway (AID 743075);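 further: HEK293 GripTite cells with ER-alpha and UAS-driven beta-lactamase reporter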
# Conditions: HEK293 ER-alpha-UAS-bla, beta-lactamase FRET ratio, 18 h; series mostly up to 70.1 µM
# Chain of Estrogen receptor (Homo sapiens) (P03372 whole entry, looked up): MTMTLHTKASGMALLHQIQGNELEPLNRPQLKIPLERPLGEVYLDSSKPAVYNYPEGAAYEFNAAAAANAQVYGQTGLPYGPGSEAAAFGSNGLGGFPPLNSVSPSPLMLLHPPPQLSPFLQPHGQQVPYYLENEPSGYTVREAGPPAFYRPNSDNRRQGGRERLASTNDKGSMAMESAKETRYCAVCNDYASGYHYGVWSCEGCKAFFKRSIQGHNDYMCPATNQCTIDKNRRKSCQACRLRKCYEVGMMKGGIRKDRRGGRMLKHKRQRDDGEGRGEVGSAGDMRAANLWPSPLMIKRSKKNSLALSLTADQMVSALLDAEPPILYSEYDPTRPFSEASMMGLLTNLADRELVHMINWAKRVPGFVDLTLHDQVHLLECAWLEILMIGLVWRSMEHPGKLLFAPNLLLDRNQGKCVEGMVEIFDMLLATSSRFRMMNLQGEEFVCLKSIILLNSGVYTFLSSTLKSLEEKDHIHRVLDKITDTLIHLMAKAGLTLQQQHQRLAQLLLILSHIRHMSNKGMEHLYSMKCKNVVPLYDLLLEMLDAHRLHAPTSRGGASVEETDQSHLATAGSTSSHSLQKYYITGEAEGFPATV
row,Compound,Potency
1,CCC(C)(C)O,inactive
2,CCCCCCCCCCCCCCCl,inactive
3,CN[C@@H](C)[C@H](O)c1ccccc1,inactive
4,CCOP(=S)(S)OCC,inactive
5,CCC[N+](CCC)(CCC)CCC,inactive
6,O=C(Cc1ccccc1)c1ccccc1,inactive
7,C[N+](C)(C)CC1CO1 (configuration not stated),inactive
8,COCc1cnc(C2=NC(C)(C(C)C)C(=O)N2)c(C(=O)O)c1 (configuration not stated),inactive
9,CC(C)(C)NCC(O)c1ccccc1Cl (configuration not stated),inactive
10,CCN(C(C)=O)c1cccc(-c2ccnc3c(C#N)cnn23)c1,inactive
11,O=S(=O)(Cl)Cl,inactive
12,CCC(C)(C)c1ccc(O)c(C(C)(C)CC)c1,inactive
13,CC(C)OC(=O)Cc1ccccc1,inactive
14,NC(=S)c1c(Cl)cccc1Cl,inactive
15,CCCC(C)(COC(N)=O)COC(=O)NC(C)C (configuration not stated),inactive
16,CON(C)C(=O)Nc1ccc(Cl)cc1,inactive
17,Cc1nc(N(C)C)nc(OC(=O)N(C)C)c1C,inactive
18,CCOP(=O)(O)C(N)=O,inactive
19,COC(=O)Cc1ccccc1,inactive
20,Clc1ccccc1,inactive
21,CC(C)C1(C)N=C(c2ncccc2C(=O)O)NC1=O (configuration not stated),inactive
22,O=C(NC(=O)c1cc(F)c(F)cc1Cl)Nc1cc(F)ccc1N1CCC(C(=O)O)CC1,inactive
23,CC(=O)OC(c1ccccc1)C(Cl)(Cl)Cl (configuration not stated),inactive
24,CCOC(=O)NC(O)C(Cl)(Cl)Cl (configuration not stated),inactive
25,O=C(CCl)CCl,50.7 µM [activator] (active) and 1.1 µM [inconclusive] (active)
26,CC(Cc1ccccc1)NCc1ccccc1Cl (configuration not stated),inactive
27,CCOC(=O)c1cncn1C(C)c1ccccc1 (configuration not stated),inactive
